# Bioassay records deposited in PubChem by several laboratories.
# EphB4 ephrin blk = EphB4-ephrin-B2 interaction antagonists, primary screen, biochemical, TNYL-RAW peptide probe, fluorescence polarization | Ephrin type-B receptor 4 (Homo sapiens), P54760 | EphB4 LBD / TNYL-RAW-Alexa532 peptide | inhibition, % at 7 µM | 0.15% of 97,000 active | AID 720, 2007;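 active = inhibition above the screen-wide mean inhibition plus 3 SD, cut at about 15% in these data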;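 also: 0% = DMSO wells and 100% = excess unlabeled TNYL-RAW peptide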
# Target sequence (P54760 whole entry, looked up, the tested form may be a part): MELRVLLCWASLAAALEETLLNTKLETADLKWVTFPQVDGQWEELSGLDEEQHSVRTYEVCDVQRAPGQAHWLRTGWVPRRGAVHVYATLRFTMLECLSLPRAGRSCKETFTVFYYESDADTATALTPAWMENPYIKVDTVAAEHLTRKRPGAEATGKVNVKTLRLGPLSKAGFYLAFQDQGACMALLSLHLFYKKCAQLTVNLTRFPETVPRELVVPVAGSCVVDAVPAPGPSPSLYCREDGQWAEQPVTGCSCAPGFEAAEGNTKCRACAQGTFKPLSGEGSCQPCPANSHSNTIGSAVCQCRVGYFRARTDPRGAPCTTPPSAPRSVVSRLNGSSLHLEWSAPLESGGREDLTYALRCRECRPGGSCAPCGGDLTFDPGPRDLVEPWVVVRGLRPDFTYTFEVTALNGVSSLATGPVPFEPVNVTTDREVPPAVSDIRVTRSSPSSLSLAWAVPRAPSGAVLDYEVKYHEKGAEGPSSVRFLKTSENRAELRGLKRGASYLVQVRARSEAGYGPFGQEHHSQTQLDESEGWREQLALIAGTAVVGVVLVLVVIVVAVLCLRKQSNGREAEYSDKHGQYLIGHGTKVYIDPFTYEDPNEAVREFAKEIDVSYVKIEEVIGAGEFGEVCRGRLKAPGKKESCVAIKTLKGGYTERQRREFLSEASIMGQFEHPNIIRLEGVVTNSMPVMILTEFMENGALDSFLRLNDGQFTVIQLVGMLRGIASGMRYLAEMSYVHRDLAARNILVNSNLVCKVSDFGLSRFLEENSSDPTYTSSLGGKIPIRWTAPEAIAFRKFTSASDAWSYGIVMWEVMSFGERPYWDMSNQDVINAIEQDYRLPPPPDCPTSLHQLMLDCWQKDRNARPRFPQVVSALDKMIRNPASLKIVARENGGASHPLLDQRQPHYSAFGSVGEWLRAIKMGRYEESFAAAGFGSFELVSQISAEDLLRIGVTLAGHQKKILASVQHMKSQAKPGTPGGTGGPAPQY
# PLK1 kinase inh = human PLK1 kinase inhibitors, primary screen, biochemical, TR-FRET | recombinant PLK1 kinase, TR-FRET peptide phosphorylation | inhibition, % at 10 µM | 0.53% of 97,000 active;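 active = inhibition of 50% or more in the single-concentration screen; inactive = inhibition below 50%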;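 also: 0% = DMSO max control and 100% = H-89 dihydrochloride min control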
# sEH inhibitor = soluble epoxide hydrolase inhibitors, primary screen, biochemical, human sEH; 0.34% of 91,000 active; inhibition, % at 2 µM; Bifunctional epoxide hydrolase 2 (Homo sapiens), P34913; recombinant human sEH enzymatic activity assay; in the data active = inhibition above about 80%
# Plk1 PBD FP = Plk1 polo box domain binding inhibitors, primary screen, biochemical, fluorescence polarization; 0.13% of 97,000 active; Plk1 PBD phosphopeptide binding; inhibition, %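 (tested at about 20 µM)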; in the data active = inhibition above about 34%, passing the limit was not always enough
# sEH act = soluble epoxide hydrolase activators, primary screen, biochemical, human sEH | Bifunctional epoxide hydrolase 2 (Homo sapiens), P34913 | AID 717, 2007 | 0.04% of 91,000 active | activation, % at 2 µM | purified human sEH enzymatic activity, activator screen; in the data active = activation above about 37%
# PLK1 inh conf = PLK1 kinase activity inhibitors, confirmation, biochemical, TR-FRET, duplicate runs; shares compounds with PLK1 kinase inh; recombinant PLK1 kinase, TR-FRET peptide phosphorylation; inhibition, % at 10 µM; 20% of 210 active; AID 744, 2007;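 active = inhibition at or above 50% in each of two repeat confirmation tests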;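 also: 0% = DMSO max control and 100% = H-89 kinase-blocked min control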
# TR-FRET interf = compound interference with Plk1 assay readout, artefact control for Plk1 kinase inhibitor project, biochemical, TR-FRET, compound added post-reaction; shares compounds with PLK1 kinase inh; AID 756, 2007; inhibition (interference), % at 10 µM; 210 tested, under 10 active;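 active = both duplicate runs show 50% or greater inhibition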;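 also: 0% = DMSO max control and 100% = H-89 min control inhibited reaction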
# Starred values were filed as active, the others as inactive; ? = inconclusive; . = no result shown. Sampled rows, rich in hits. Any-hit rate of the full collection: about 1%.
SMILES,EphB4 ephrin blk,PLK1 kinase inh,sEH inhibitor,Plk1 PBD FP,sEH act,PLK1 inh conf,TR-FRET interf
Cc1nc2ccc(NC(=O)c3cccs3)cc2c(=O)n1Cc1ccc(Cl)cc1,0.2,122.7*,0.5,-18.4,-0.4,-1.3,-48.5
Nc1nc2ccc([N+](=O)[O-])c(N)c2s1,9.3,75.8*,-19.4,14.5,19.5,75.0*,-45.9
Cc1nc(-c2cccnc2)sc1C(=O)Nc1ccc(Cl)cc1,0.9,-7.9,1.3,-3.5,0.8,.,.
Cc1cccc(N2C(=S)N=C(Nc3c(C)cccc3C)C23CCOC(C)(C)C3)c1 (stereo unspecified),-6.0,7.4,10.9,9.8,-8.0,.,.
COc1ccc(Cc2c[nH]c(=O)[nH]c2=O)cc1,3.4,-1.0,4.5,18.8,-3.6,.,.
CCOc1ccc(-c2csc(N)c2C(=O)OC)cc1,-1.3,-4.0,-0.8,14.8,1.1,.,.
Cc1ccccc1-c1nc(CS(=O)CC(=O)NCc2ccccc2)c(C)o1 (stereo unspecified),-4.8,78.8*,.,-6.5,.,-17.0,-53.5
C=CCNC(=O)c1nn2cccnc2c1Cl,-1.2,130.2*,0.4,3.5,0.8,-4.3,-53.1
CC(C)CC(=O)OCc1cn(-c2ccccc2)nn1,4.5,-11.2,-7.0,4.3,4.2,.,.
CCCCN(C)C(=O)c1sc2ncn(CC)c(=O)c2c1C,-0.8,-0.9,4.8,-13.0,-2.3,.,.
Cc1cc(C(=O)N/N=C/c2cccc(Cl)c2Cl)no1,-0.2,88.0*,9.0,-2.3,-7.0,-8.3,-49.3
Cc1nc(-c2cccnc2)sc1C(N)=O,2.6,76.0*,-6.7,-28.8,8.9,34.8,-53.5
COC(=O)c1cc(NC(=O)CSc2nncn2C)cc(C(=O)OC)c1,4.9,-3.0,-13.4,-7.8,13.7,.,.
COCCn1c(C)cc(C(=O)CSc2nnc3ccccn23)c1C,-6.6,72.4*,.,-25.3,.,-9.0,-52.8
[O-][N+]12CCN(CC1)c1ccccc12,-11.6,77.2*,7.5,-11.6,-7.5,-5.1,-60.1
CCOC(=O)C1CCN(C(=O)CN(c2ccc(OC)cc2)S(=O)(=O)c2c(C)nn(C)c2C)CC1,-7.8,73.3*,.,14.2,.,-7.4,-60.2
O=C(N/N=C/c1cccc(Cl)c1Cl)Nc1ccccc1,-0.7,-9.6,44.9,-10.2,-45.5,.,.
COC(=O)c1sc2nc[nH]c(=O)c2c1C,-1.5,74.0*,-11.4,11.5,12.3,71.4*,-49.2
CCCCNC(=O)CN1C(=O)NC2(CCCc3ccccc32)C1=O (stereo unspecified),10.5,-9.6,-11.6,-17.6,9.9,.,.
CCn1nccc1C(=O)Nc1ccc(Cl)cn1,10.7,-8.8,-1.3,-11.8,3.3,.,.
Cn1cnnc1SCC(=O)c1ccc2c(c1)OCCO2,4.4,-14.6,-7.7,12.2,7.8,.,.
Clc1ccccc1-c1nc(-c2cccnc2)no1,5.8,-10.1,0.9,14.4,-4.3,.,.
CC(Oc1ccc(Cl)cc1Cl)C(=O)NCCCN1CCOCC1 (stereo unspecified),1.5,73.7*,.,13.7,.,-12.8,-48.3
O=c1cc(N2CCOCC2)[nH]c(=O)n1-c1ccc(Cl)cc1,-8.9,73.8*,.,-5.3,.,5.7,-41.2
NC(=O)c1ccc(C(F)(F)F)n(Cc2ccc(Cl)cc2)c1=O,-5.9,81.5*,-2.3,-19.0,3.0,56.0*,-48.6
SMILES,EphB4 ephrin blk,PLK1 kinase inh,sEH inhibitor,Plk1 PBD FP,sEH act,PLK1 inh conf,TR-FRET interf
Cc1ccc(N(CC(=O)Nc2ccc(C)cc2C)S(=O)(=O)N2CCCC2)cc1,0.9,87.9*,20.9,5.3,-18.9,-9.1,-48.6
Cc1ccc(NC(=O)N2CCC(=O)N2)cc1,-14.1,-7.0,6.0,-21.4,-3.2,.,.
CCCc1cc(C(N)=O)c(NC(=O)c2ccco2)s1,-0.6,127.2*,6.1,3.6,-8.1,-2.1,-51.1
CC(=O)N(CN1C(=O)c2ccccc2C1=O)c1cccc(C)c1,1.3,-10.3,4.9,-0.8,-5.3,.,.
Cc1ccc2c(c1)c(C)c(C)n2CC(O)CN1CCCCC1C (stereo unspecified),1.8,70.1*,.,7.5,.,-10.6,-52.4
COc1cccc(OC)c1C(=O)Nc1cc(C)on1,0.5,-11.9,3.1,23.5,-1.3,.,.
Cc1cc(=O)n(CCO)c(O)c1C#N,-6.1,-11.0,33.9,6.0,-32.9,.,.
CCOc1c(Br)cc(C2NS(=O)(=O)N=C3CCCCCN32)cc1OC (stereo unspecified),1.6,-16.0,-3.8,-7.7,3.4,.,.
Cc1ccccc1-c1nc(CS(=O)CC(=O)NCCN2CCOCC2)c(C)o1 (stereo unspecified),-10.0,-0.2,.,-23.5,.,.,.
COc1cccc(CNCCSc2nnnn2C)c1OC,2.9,-8.0,-13.9,-0.6,10.7,.,.
CCN=c1scc(-c2ccco2)n1/N=C/c1ccc(O)cc1,5.2,-12.0,15.7,-3.9,-16.8,.,.
O=c1[nH]cnc2scc(-c3cccs3)c12,1.4,72.7*,-7.1,0.9,6.4,64.7*,-48.7
Cc1c(C(=O)OC(C)C)sc2nc[nH]c(=O)c12,-1.0,76.5*,0.2,7.1,-0.1,68.8*,-50.4
CN1/C(=C\C(=O)C(F)F)C(C)(C)c2ccccc21,1.8,1.5,-0.2,14.7,-0.6,.,.
Cc1oc(-c2cccc(Cl)c2)nc1CN1CCC(C(=O)NCCCN2CCCC2=O)CC1,-1.4,-6.2,-11.8,-23.4,14.3,.,.
CC(C)Cc1nc2n[nH]c(N)c2c2c1COC(C)(C)C2,-4.0,74.9*,9.7,-35.5,-10.6,?,-53.6
CCn1ccc(C(=O)Nc2ccc(Cl)cn2)n1,-3.8,71.2*,.,2.1,.,-7.6,-56.6
CCOC(=O)C1=C(CSc2nc3c(cc2C#N)CN(C)CC3)OC(N)=C(C#N)C1c1ccc(Cl)cc1 (stereo unspecified),-7.1,116.1*,-11.6,-22.6,11.5,0.7,-53.5
Cc1oc2ncnc(N)c2c1C,1.7,76.1*,0.0,-42.9,-2.3,68.2*,-51.6
O=C(CSCc1ccc(F)cc1)N1CCOCC1,-7.0,114.9*,0.8,27.6,1.5,-7.3,-51.6
Cc1cc(C(=O)CSc2nnc(Nc3ccccc3)s2)c(C)n1CC1CCCO1 (stereo unspecified),-1.6,-10.4,15.4,-0.6,-15.8,.,.
CC(=O)Nc1ccccc1C(=O)C(=O)O,-9.3,-11.4,-2.2,-6.4,3.3,.,.
